A selection: hits, their analogues and other compounds. The true share with any hit is near 2.1%.
aSyn UTR inh: MLPCN primary screen, SNCA 5' untranslated region; alpha-synuclein 5'UTR reporter, inhibitor activity; inhibition, % (tested at 7.5 µM); actives 0.82% (n = 300,000); AID 1813, 2009; in the data active = inhibition above about 60%; inconclusive = no clear call, values can overlap the other calls;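 note: H4 neuroglioblastoma cells stably carrying SNCA 5'UTR luciferase fusion; 0% = DMSO wells and 100% = positive control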
KLF5 inh: KLF5 expression inhibitors, primary screen, DLD-1 cells, luminescence; actives 0.23% (n = 290,000); DLD-1 KLF5 promoter-luciferase reporter; inhibition, % at 5 µM;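 active = inhibition above a per-plate limit of that plate's mean compound inhibition plus 3 SD, cut at about 60% in these data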;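 note: 0% = DMSO wells and 100% = LY294002 at 200 µM; higher means less KLF5 promoter-driven luciferase light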
Ba/F3 V617F tox: reduced viability of JAK2V617F-dependent Ba/F3 cells, primary screen, JAK2V617F inhibitor project, cell-based, Ba/F3 EpoR-JAK2V617F, luminescence. ATP luminescence. inhibition, % at 5.6 µM. actives 1.1% (n = 220,000). AID 1446, 2008;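 active = inhibition above the campaign mean plus 3 SD over all tested compounds, cut at about 24% in these data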;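 note: cytokine-independent growth of Ba/F3 cells driven by EpoR plus mutant JAK2; 0% = DMSO-treated cells and 100% = JAK inhibitor I control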
IEC-6 tox: cytotoxicity in IEC-6 intestinal epithelial cells, primary screen, cytotoxicity control for KLF5 inhibitor project, cell-based, luminescence; IEC-6 cytotoxicity, luminescence viability; inhibition, % at 5 µM; actives 0.78% (n = 290,000); in the data active = inhibition above about 22%;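 note: 0% = plate median of test compound wells and 100% = cytotoxic reference compound wells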
APP 5UTR inh: inhibitors of APP translation via 5'UTR reporter, primary screen, APP 5'UTR luciferase, SH-SY5Y cells; SH-SY5Y APP 5'UTR-luciferase reporter, luminescence; inhibition, % at 2 µM; actives 0.82% (n = 190,000);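 active = inhibition above a set limit, derived from the sample mean plus 3 SD, cut at about 45% in these data; inconclusive = one replicate passes the limit while the other fails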
BaF3 parental: parental Ba/F3 cell viability inhibition, counter-screen for JAK2V617F inhibitor project, murine pro-B, CellTiter-Glo luminescence | inhibition, % at 5.6 µM | actives 1.1% (n = 220,000) | AID 1486, 2009 | CellTiter-Glo ATP luminescence;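 active = inhibition above a per-campaign cutoff, the mean inhibition of all tested compounds plus 3 SD, cut at about 27% in these data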;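 note: 0% = DMSO wells and 100% = JAK Inhibitor I control wells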
Numbers without * were called inactive; ? = inconclusive; . = no result shown.

SMILES	aSyn UTR inh	KLF5 inh	Ba/F3 V617F tox	IEC-6 tox	APP 5UTR inh	BaF3 parental
COc1cccc(C(=O)Oc2c(Br)cc(Br)cc2/C=N/NC(=O)c2cc(C)[nH]n2)c1	64*	51	5	41*	45*	8
CCCc1sc(N/N=C/c2ccccn2)nc1-c1ccc(Br)cc1	82*	-1	5	2	-104	13
Cc1cc(/C=N/n2cnnc2)c(C)n1-c1ccc(OCc2ccc(Cl)cc2Cl)cc1	113*	57	0	-2	51*	5
CCOc1ccc(-c2nnc(SCC(=O)Nc3ccc4c(c3)c3ccccc3n4CC)n2N)cc1	84*	-2	3	9	13	0
COc1ccc(/C=N/NC(=O)c2cc(=O)[nH]c3ccccc23)cc1OC	22	-12	3	2	1	39*
C=C(C)COc1ccc(-c2[nH]ncc2-c2ccc(OC)cc2)c(O)c1	7	3	-6	-1	.	0
Oc1ccc(CNc2ccccc2F)c2cccnc12	87*	8	3	-4	48*	2
CCN1CCN(CCCN(Cc2ccco2)C(=S)Nc2cc(Cl)ccc2C)CC1	16	-26	63*	3	-6	69*
S=C(Nc1ccccc1)Nc1ccc(OCc2ccc(Cl)cc2Cl)cc1	96*	27	-2	-7	70*	1
CCC(=O)Nc1ccc(C(=O)Cn2ncc(Cl)c(Cl)c2=O)cc1	-53	28	78*	18	.	45*
COc1ccccc1CN1CCC(CNS(=O)(=O)c2cc(-c3onc(C)c3C)ccc2OC)CC1	-27	-32	.	18	.	.
Cc1nn(C)c2ncc(C(=O)c3cc(F)ccc3O)cc12	15	-27	-2	-5	52*	3
CC(C)(C)NS(=O)(=O)c1ccc(C(=O)Nc2ccc3c(c2)OCO3)cc1	-10	-15	.	5	.	.
CCCCCOc1ccc(NC(=O)C(=O)NCCCn2ccnc2)cc1	63*	-39	-2	-1	-7	4
CCn1c(SCC(=O)Nc2ccccc2)nc2ccccc2c1=O	13	-6	.	-4	.	.
CCC(=O)NC1=C(Cl)C(=O)C(NC(=O)CC)=C(Cl)C1=O	.	1	8	73*	.	2
CN(C(=O)CSc1nc2[nH]ncc2c(=O)[nH]1)c1ccccc1	15	.	.	.	.	.
CCc1nc2c(c(=O)c3ccccc3n2C)c(=O)n1CCc1ccc(OC)cc1	74*	-1	0	26*	12	1
Cc1ccc([N+](=O)[O-])cc1Nc1nc(N2CCCC2)nc(N2CCCC2)n1	0	-36	.	4	.	.
COc1ccccc1C(=O)N/C(=C\c1cn(S(=O)(=O)N(C)C)c2ccccc12)C(=O)N1CCOCC1	-12	-24	.	7	.	.
Cc1cc(/C=N/Nc2nc(N3CCOCC3)nc(N3CCOCC3)n2)c(C)n1-c1ccccc1	-23	-31	-3	-3	17	6
COc1cc(C2C3=C(Nc4ncnn42)c2ccccc2CC3)cc(OC)c1OC (centres undefined)	83*	78*	93*	96*	95*	90*
Cc1ccc(-c2cc(N)n[nH]2)cc1	-73	-17	2	-1	8	0
Cc1csc(NC(=O)C2COc3ccccc3O2)n1 (centres undefined)	62*	-80	-3	2	-149	-1
Cc1cccc(NC(=O)[C@H](Cc2c[nH]c3ccccc23)NC(=O)[C@@H]2Cc3ccccc3CN2)c1	32	20	.	-2	.	.
SMILES	aSyn UTR inh	KLF5 inh	Ba/F3 V617F tox	IEC-6 tox	APP 5UTR inh	BaF3 parental
O=C1CCC([N+](=O)[O-])C(c2ccc(C(F)(F)F)cc2)N1 (centres undefined)	-13	.	.	.	.	.
COc1ccc(NC(=O)Cc2ccccc2F)cn1	-20	0	4	5	-2	1
CCOC(=O)C1(CC2CC2)CCN(Cc2ccc(OC)cc2F)CC1	2	1	-1	0	9	80*
CC(=NCc1cccc(Cl)c1)c1nc(-c2ccco2)oc1O	37	12	53*	1	-18	49*
c1cc2c(cc1C1CCCCC1)c1c3n2CCCNC3CCC1 (centres undefined)	87*	-28	13	0	33	12
CC(NS(=O)(=O)OCC(Cl)(Cl)Cl)c1ccc(Br)cc1 (centres undefined)	12	6	.	-5	.	.
C=CCn1c(O)c(N=NC(=S)Nc2ccccc2C)c2cc(S(=O)(=O)N3CCOCC3)ccc21	80*	3	0	9	34	8
O=C(Cc1ccc(Br)cc1)Nc1cccc(-c2cn3c(n2)SCC3)c1	3	-21	-6	1	22	-1
COc1ccc(-c2cc(=O)c3c(O)c(OC)c(O)cc3o2)cc1	70*	-189	4	8	-152	-5
Cc1ccc(C2CC(C(F)(F)F)n3nc(C(=O)NCc4c(C)nn(C)c4C)c(Cl)c3N2)cc1 (centres undefined)	2	-11	44*	1	-5	55*
CCN1/C(=C/C=C/C=C/c2sc3ccccc3[n+]2CC)Sc2ccccc21	126*	-8	51*	5	82*	48*
Cc1cccc(NC(=S)N=Nc2c(O)n(C)c3ccc(S(=O)(=O)N4CCOCC4)cc23)c1	83*	-6	-7	-3	66*	0
O=C(NNC(=O)c1ccccc1OCc1ccccc1)c1ccccc1O	65*	50	.	8	.	.
Nc1ccc2oc(-c3cc(Br)ccc3Cl)nc2c1	41	-18	33*	6	46*	38*
CC1c2cc3c(cc2CCN1CC(=O)Nc1ccccc1)OCCCO3 (centres undefined)	-6	10	.	6	.	.
Cc1c(NC(=O)Nc2ccc3c(c2)OCO3)cccc1[N+](=O)[O-]	-96	-85	.	4	.	.
COc1cccc(-c2cc(=O)c3cc(NC(=O)c4ccc(Cl)cc4)ccc3[nH]2)c1	-68	-10	1	4	78*	10
COc1ccccc1NC(=O)c1ccc(N2CC3CC(C2)c2cccc(=O)n2C3)c(NC(=O)c2ccncc2)c1 (centres undefined)	-13	-12	.	2	.	.
CCCn1c2c(c(=N)c3c1CCC3)CCC2	-12	-27	46*	-1	.	54*
O=C(O)/C=C/c1ccc2ccccc2n1	-64	-16	-2	-1	-2	1
COc1ccc(N2CCN(C(=O)c3cc(C)on3)CC2)cc1	-9	-12	.	2	.	.
